Experimental data taken from the supplement of paper PMC7156485.
± gives the standard deviation of the averaged measurements.

test system: HCC1569; test: cell number relative to DMSO (% of DMSO); higher = more cells (less growth inhibition / toxicity); conditions: concentration: 10 µM; 24 h
Summary of the method: (§1)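 Treatment: HCC1569 and TDF cells, 800 per well in 384-well plates with RPMI and 10% FBS, were given compounds at 10 µM for 24 h at 37 °C, in triplicate. Readout: after 3.7% formaldehyde fixation, cells were stained with a rabbit anti-H1.0 antibody, an AlexaFluor 647 secondary and DAPI. Reported values are H1.0 nuclear intensity or cell number as percent of the plate control, taken as the median of replicates, with positional smoothing for HCC1569.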
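Further: TDF denotes transformed human dermal fibroblasts of mesenchymal origin.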

| Structure (SMILES) | cell number |
| --- | --- |
| Br.CN1CCc2c(cc(O)c(O)c2Cl)C(c2cccc(Cl)c2)C1 (stereo unspecified) | 89.6 |
| CCCC(CCC)C(=O)[O-].[Na+] [Valproic acid sodium] | 108 |
| CC(=O)Oc1ccc(C(c2ccc(OC(C)=O)cc2)c2ccccn2)cc1 [Bisacodyl] | 94.2 |
| OCC1OC(n2cnc3c(NC4CCCC4)ncnc32)C(O)C1O (stereo unspecified) [N6-Cyclopentyladenosine] | 99.8 |
| CC(=O)C1CCC2C3CC=C4CC(OS(=O)(=O)[O-])CCC4(C)C3CCC12C.[Na+] (stereo unspecified) [Pregnenolone sulfate sodium] | 105 |
| C[N+]1(CCCCC[N+]2(C)CCCC2)CCCC1.O=C([O-])C(O)C(O)C(=O)O.O=C([O-])C(O)C(O)C(=O)O [Pentolinium di[L(+)-tartrate]] | 103 |

test system: TDF; test: as above; conditions: concentration: 10 µM; 24 h
Summary of the method: as §1

| Structure (SMILES) | cell number |
| --- | --- |
| CC=C1C2C=C(C)CC1(N)c1ccc(=O)[nH]c1C2 (single isomer, unassigned; (-)) [(-)-Huperazine] | 100 |
| CN1CCC(c2c(O)cc(O)c3c(=O)cc(-c4ccccc4Cl)oc23)C(O)C1 (stereo unspecified) [Alvocidib] | 19.9 |
| COC1(NC(=O)CSCC#N)C(=O)N2C(C(=O)[O-])=C(CSc3nnnn3C)CSC21.[Na+] (stereo unspecified) [Cefmetazole sodium] | 110 |
| Cl.Cl.Cl.NCCC1CCCC(CCN)N1 (stereo unspecified) [MDL 26,630 trihydrochloride] | 105 |
| CC12CCC3c4ccc(O)cc4CCC3C1CCC2=O (stereo unspecified) [Estrone] | 99.9 ± 9.3 |
| COc1cc2c(cc1OC)-c1cc(=Nc3c(C)cc(C)cc3C)n(C)c(=O)n1CC2.Cl [Trequinsin.HCl] | 107 |
| Cn1cc(C2=C(c3cn(CCCSC(=N)N)c4ccccc34)C(=O)NC2=O)c2ccccc21 | 21.3 |
| O=C(O)C1=CC(=NNc2ccc(S(=O)(=O)Nc3ccccn3)cc2)C=CC1=O [Sulfasalazine] | 102 |
| C#CCNCc1cc2cc(OCc3ccccc3)ccc2[nH]1 [N-((5-(benzyloxy)-1H-indol-2-yl)methyl)prop-2-yn-1-amine] | 91 |
| O=C(COc1ccc(Cl)cc1)NC1CCC(NC(=O)COc2ccc(Cl)cc2)CC1 (stereo unspecified) | 100 |
| O=C(O)C=CC(=O)O.c1cnc(N2CCN(Cc3ccc4c(c3)OCO4)CC2)nc1 [Piribedil maleate] | 116 |
| CC(C)(C)NCC(O)COc1cccc2[nH]c(=O)[nH]c12.Cl (racemic) | 110 |
| C=C1OC(CO)(n2cnc3c(N)ncnc32)C(O)C1O (stereo unspecified) [Decoyinine] | 105 |
| COc1ccc(N2C(=O)CSC2c2cccc(Br)c2)c(OC)c1 (stereo unspecified) | 10.8 |
| O=C(Nc1ccc(S(=O)(=O)Nc2nccs2)cc1)C(c1ccccc1)c1ccccc1 | 105 |
| COC(=O)N=NC=C1C=[N+]([O-])c2ccccc2N1O [Carbadox] | 101 |
| CCOC(=O)C(C)(C)Oc1ccc(Cl)cc1 [Clofibrate] | 99.8 ± 6.2 |
| CC1OC(OC2C(Oc3cc(O)c4c(=O)cc(-c5ccc(O)cc5)oc4c3)OC(CO)C(O)C2O)C(O)C(O)C1O (stereo unspecified) [Rhoifolin] | 112 |
| Br.Br.N=C(N)SCCN [2-(2-Aminoethyl)isothiourea dihydrobromide] | 85.8 |
| Cc1ccccc1C(=O)c1ccc(Nc2ccc(Br)cc2N)cc1Cl | 107 |

| Structure (SMILES) | cell number |
| --- | --- |
| COc1nccc(-c2c(-c3ccc(F)cc3)ncn2C2CCC(O)CC2)n1 (stereo unspecified) | 112 |
| COc1cc2c3cc1Oc1cc(ccc1O)CC1c4c(cc(OC)c(O)c4Oc4ccc(cc4)CC3N(C)CC2)CC[N+]1(C)C.Cl.[Cl-] (single isomer, unassigned; (+)) [(+)-Tubocuraraine chloride] | 109 |
| CC1Cc2ccccc2N1NC(=O)c1ccc(Cl)c(S(N)(=O)=O)c1 (stereo unspecified) [Indapamide] | 101 |
| Clc1ccc2c(c1)CCc1cccnc1C2=C1CCNCC1 [Desloratadine] | 102 |
| Nc1ncnc2c1C(=O)N(c1ccc(C3CCC(CC(=O)O)CC3)cc1)CCO2 (stereo unspecified) | 95.7 |
| CC(C)=CCC(OC(=O)C=C(C)C)C1=CC(=O)c2c(O)ccc(O)c2C1=O (stereo not drawn) [Shikonin beta,beta-dimethylacrylate] | 83.5 |
| O=C1C=C(CO)OCC1=O [5-hydroxy-2-(hydroxymethyl)-4H-pyran-4-one] | 94.6 |
| COc1ccccc1N1CCN(CCCCNC(=O)c2ccc3ccccc3c2)CC1 [N-{4-[4-(2-methoxyphenyl)-1-piperazinyl]butyl}-2-naphthamide] | 98.1 |
| O=C(C=Cc1ccc(O)c(O)c1)OCCc1ccccc1 | 85.77 ± 0.57 |
| COc1cc2ncnc(Nc3ccc(OCc4ccccc4)cc3)c2cc1OC [EGFR/ErbB-2 Inhibitor] | 92.5 |
| O=c1cc(N2CCOCC2)oc2c(-c3ccccc3)cccc12 | 102 |
| COc1cc(CCC(C)=O)ccc1O [Vannilylacetone] | 90.8 |
| Cc1cccc(C=Cc2ccccc2)n1 | 104 |
| COc1ccccc1N1CCN(CCCCNS(=O)(=O)c2cccc3c(N(C)C)cccc23)CC1.O=C(O)C=CC(=O)O [Cortexolone maleate] | 99.8 |
| Br.CN1CCc2c(cc(O)c(O)c2Cl)C(c2cccc(Cl)c2)C1 (stereo unspecified) | 81.1 |
| CCCC(CCC)C(=O)[O-].[Na+] [Valproic acid sodium] | 119 |
| CC(=O)Oc1ccc(C(c2ccc(OC(C)=O)cc2)c2ccccn2)cc1 [Bisacodyl] | 102 |
| OCC1OC(n2cnc3c(NC4CCCC4)ncnc32)C(O)C1O (stereo unspecified) [N6-Cyclopentyladenosine] | 104 |
| CC(=O)C1CCC2C3CC=C4CC(OS(=O)(=O)[O-])CCC4(C)C3CCC12C.[Na+] (stereo unspecified) [Pregnenolone sulfate sodium] | 110 |
| C[N+]1(CCCCC[N+]2(C)CCCC2)CCCC1.O=C([O-])C(O)C(O)C(=O)O.O=C([O-])C(O)C(O)C(=O)O [Pentolinium di[L(+)-tartrate]] | 110 |
